High-throughput results from PubChem.
A selection: hits, their analogues and other compounds. The true share with any hit is near 3.7%.
HepG2 tox: qHTS for Inhibitors of TGF-b: Cytotox Counterscreen. HepG2 CAGA-GFP viability, ATP luminescence, 18 h. Potency, µM (series often up to 46.1 µM), for the others: top-dose activity change, negative = cytotoxicity, most hits filed as cytotoxic. 410,000 compounds, 0.76% hits
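CellTiter-Glo luminescence gave cytotoxicity after 18 hours at 37 degrees C. The cells were HepG2 CAGA-GFP in 1% FBS DMEM, stimulated with 500 pg/mL TGF-beta after compound addition. %Activity was normalised to no-cell wells (complete cell-killing) and DMSO (no toxicity), and curves were fitted and classified.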
GLP1R ag: qHTS of GLP-1 Receptor Agonists; Glucagon-like peptide 1 receptor (Homo sapiens), P43220; HEK293 GLP-1R CRE-luciferase, luminescence, 4-6 h; cells express a hypersensitive GLP-1R form; 380,000 compounds, 0.007% hits; Potency, µM (top dose mostly 45.6 µM), for the others: at the highest dose activation, usual class: activators; also: % of control where 0% means no effect
Target sequence (P43220 whole entry, looked up): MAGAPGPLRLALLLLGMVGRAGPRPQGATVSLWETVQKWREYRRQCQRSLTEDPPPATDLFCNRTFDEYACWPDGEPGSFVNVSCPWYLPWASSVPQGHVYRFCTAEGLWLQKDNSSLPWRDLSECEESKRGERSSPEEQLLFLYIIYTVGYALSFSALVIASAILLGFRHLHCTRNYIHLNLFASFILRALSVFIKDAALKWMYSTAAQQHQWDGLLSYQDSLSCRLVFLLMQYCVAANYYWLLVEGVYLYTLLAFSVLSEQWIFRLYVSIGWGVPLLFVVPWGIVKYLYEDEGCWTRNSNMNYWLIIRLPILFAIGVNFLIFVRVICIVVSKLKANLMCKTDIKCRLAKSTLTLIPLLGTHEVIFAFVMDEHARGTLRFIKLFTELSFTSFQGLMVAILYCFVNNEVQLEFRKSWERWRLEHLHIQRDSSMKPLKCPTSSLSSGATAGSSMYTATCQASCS
S2 tox: Viability Counterscreen for Primary qHTS for Inhibitors of ATXN expression; S2 cells (HEK-293 line with an ATXN2-luciferase reporter) viability, CellTiter-Fluor protease fluorescence, 24 h; Potency, µM (highest dose often 56.7 µM), usual class: cytotoxic; 400,000 compounds, 0.49% hits; also: nearly all actives have a fitted effect of over 40% in size
TGFb SMAD3 inh: qHTS for Inhibitors of TGF-b; HepG2 CAGA-GFP TGF-b/SMAD3 reporter, GFP fluorescence, 18 h; TGF-beta stimulated, 500 pg/mL final; Potency, µM (titrated, usually from 46.1 µM), without a hit: at the top dose activity, negative = inhibition, actives largely listed as inhibitors; 410,000 compounds, 1.2% hits; AID 588855, 2011; also: % is scaled to controls: 0 for no effect and ±100 for the full control effect; nearly all actives have a fitted effect of over 65% in size
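Read-out: total well GFP (ex488/em500-530) summed from mean per-cell fluorescence. Cells: HEPG2 CAGA-GFP, 1% FBS DMEM, 18 h at 37 degrees C with 500 pg/mL final TGF-beta. Unstimulated wells served as the full-inhibition control; stimulated DMSO wells = 0%.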
GLP1R inv ag: qHTS of GLP-1 Receptor Inverse Agonists (Inhibition Mode) | HEK293 GLP-1R CRE-luciferase, luminescence, 24 h; GLP-1R form is constitutively active | Potency, µM (doses to about 38.3 µM), for inactives: top-dose activity change, negative = inhibition, most hits filed as inhibitors | 410,000 compounds, 1.6% hits; also: % is scaled to controls: 0 for no effect and ±100 for the full control effect; nearly all actives have a fitted effect of over 55% in size
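Assay principle: reduced luminescence from a cAMP-responsive reporter in HEK293 cells co-expressing a constitutively active GLP-1R. Conditions: 24 hr compound incubation, 37 deg C, 5% CO2.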
ATXN2 expr inh: Primary qHTS for Inhibitors of ATXN expression | HEK-293 ATXN2-luciferase reporter, luminescence, 24 h | Potency, µM (series often up to 57 µM), for the others: at the highest dose activity change, negative = inhibition, most hits filed as inhibitors | 360,000 compounds, 0.72% hits; also: % is scaled to controls: 0 for no effect and ±100 for the full control effect; nearly all actives have a fitted effect of over 55% in size
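ATXN2-luciferase reporter cells (luciferase flanked by upstream and downstream ATXN2 gene portions) were treated 24 h at 37 °C with compounds at up to 57 uM. SteadyGlo luminescence gave expression; GF-AFC fluorescence gave viability.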
Numbers without * were called inactive; [ ] = remark or other dose. Calls follow the shape of the dose curve; as a rule, active = well fitted curve in the direction sought with a large enough effect; inconclusive = small, poorly fitted or top-dose-only effect, or another doubt; inactive = no such curve, though single readings can be large; an effect the other way counts as inactive or inconclusive. Potency is read from the fitted curve at half-maximal effect.

Results for Cc1ccc(Nc2nc(-c3cccs3)cs2)nc1 ?
HepG2 tox: -33%; GLP1R ag: -5%; S2 tox: inactive; TGFb SMAD3 inh: inconclusive; GLP1R inv ag: 3.5µM*; ATXN2 expr inh: -50%

How did O=C(CSc1ccc2c(c1)OCCO2)NCCc1ccc(Cl)cc1Cl do in these assays?
HepG2 tox: -42%; GLP1R ag: 3%; S2 tox: inactive; TGFb SMAD3 inh: inconclusive; GLP1R inv ag: 11µM*; ATXN2 expr inh: -10%

Results for O=C1C(Cl)=C(NC(=O)c2ccccc2)C(=O)C(Cl)=C1NC(=O)c1ccccc1 ?
HepG2 tox: -31%; GLP1R ag: -2%; S2 tox: inconclusive; TGFb SMAD3 inh: 11µM*; GLP1R inv ag: inconclusive; ATXN2 expr inh: inconclusive

Results for CCC(C)N(CCNC(=O)c1ccc2c(c1)NC(=O)c1ccccc1S2)C1CCCCC1 (stereo not drawn) ?
HepG2 tox: 11µM*; GLP1R ag: 6%; S2 tox: inconclusive; TGFb SMAD3 inh: inconclusive; GLP1R inv ag: 3.5µM*; ATXN2 expr inh: inconclusive

How did OC(CNC1CCCC1)COc1ccccc1Br (stereo not drawn) do in these assays?
HepG2 tox: -16%; GLP1R ag: 13%; S2 tox: inactive; TGFb SMAD3 inh: 1%; GLP1R inv ag: inconclusive

What do the screens show for `CN(C)CCn1c2c(c(SCC(=O)Nc3cccc(C(F)(F)F)c3)nc1=O)CCCC2`?
HepG2 tox: -83%; GLP1R ag: 7%; S2 tox: inactive; TGFb SMAD3 inh: 20%; GLP1R inv ag: 10µM*; ATXN2 expr inh: -21%

Results for COc1ccc(-c2ccc(C)cc2)cc1[C@H]1[C@@H]2C=CCC[C@@]2(C)C(=O)N1Cc1ccccc1 ?
HepG2 tox: -20%; GLP1R ag: 5%; S2 tox: inactive; TGFb SMAD3 inh: inconclusive; GLP1R inv ag: 10µM*; ATXN2 expr inh: inconclusive

What do the screens show for `CCCCC/C=C/C1=CC(=O)C[C@H](c2ccc(OC)c(OC)c2)C1`?
HepG2 tox: -18%; GLP1R ag: 10%; S2 tox: inconclusive; TGFb SMAD3 inh: inconclusive; GLP1R inv ag: -8%; ATXN2 expr inh: 22µM*

How did COc1ccc(S(=O)(=O)N2CCCCC2)cc1NC(=O)c1ccc([N+](=O)[O-])o1 do in these assays?
HepG2 tox: 0%; GLP1R ag: 5%; S2 tox: inactive; TGFb SMAD3 inh: -10%; GLP1R inv ag: 13%; ATXN2 expr inh: 3%

How did Cc1ccc(CN(C)C(=O)CN2C(=O)NC(c3ccccc3)(c3ccccc3)C2=O)c(C)c1 do in these assays?
HepG2 tox: -30%; GLP1R ag: -1%; S2 tox: inactive; TGFb SMAD3 inh: inconclusive; GLP1R inv ag: 3.5µM*; ATXN2 expr inh: inconclusive

How did Cc1ccc(SCc2nc(-c3ccc(C(=O)NCCc4ccc(Cl)cc4)cc3)oc2C)cc1 do in these assays?
HepG2 tox: 7%; S2 tox: inactive; TGFb SMAD3 inh: -6%; GLP1R inv ag: 9%; ATXN2 expr inh: -8%

What do the screens show for `C=C1N[C@]2(C(=O)COC(C)=O)[C@@H](C[C@H]3[C@@H]4CCC5=CC(=O)C=C[C@]5(C)[C@H]4[C@@H](O)C[C@@]32C)O1`?
GLP1R ag: 6%

How did COc1ccc(C(=O)Nn2c(SCc3cccc([N+](=O)[O-])c3)nc3ccccc3c2=O)cc1 do in these assays?
HepG2 tox: -16%; GLP1R ag: -17%; S2 tox: inactive; TGFb SMAD3 inh: -10%; GLP1R inv ag: 5.6µM*; ATXN2 expr inh: -11%

Results for CCOc1ccc(CSC2=NCCN2)cc1[N+](=O)[O-] ?
HepG2 tox: -23%; GLP1R ag: 14%; S2 tox: inactive; TGFb SMAD3 inh: -21%; GLP1R inv ag: inconclusive; ATXN2 expr inh: -23%

How did CNC(=S)N/N=C(\C)c1ccc2c(c1)OCCO2 do in these assays?
HepG2 tox: 2%; GLP1R ag: 11%; S2 tox: inactive; TGFb SMAD3 inh: -5%; GLP1R inv ag: inconclusive; ATXN2 expr inh: 23%

Results for COC(=O)/C=C/c1cc(F)ccc1S(=O)(=O)Nc1ccccc1 ?
HepG2 tox: 7%; TGFb SMAD3 inh: -7%

Results for Cc1nn(-c2nc3ccccc3[nH]2)c(=O)c2ccccc12 ?
HepG2 tox: 3.2µM*; GLP1R ag: 10%; S2 tox: inactive; TGFb SMAD3 inh: -1%; GLP1R inv ag: -96%; ATXN2 expr inh: 0.4µM*

Results for CC1CC2C3CCC4=CC(=O)C=CC4(C)[C@@]3(F)C(O)CC2(C)[C@@]1(O)C(=O)CCl (stereo partly drawn) ?
GLP1R ag: 4%

How did Cc1cccc(OCCOc2ccccc2C=C(C#N)C#N)c1 do in these assays?
HepG2 tox: -83%; GLP1R ag: -2%; S2 tox: inconclusive; TGFb SMAD3 inh: 10µM*; GLP1R inv ag: inconclusive; ATXN2 expr inh: 3%

What do the screens show for `COC(=O)C(Cc1c[nH]c2ccccc12)NC(=O)CNC(C)=O` (stereo not drawn)?
HepG2 tox: -1%; GLP1R ag: -14%; S2 tox: inactive; TGFb SMAD3 inh: 34%; GLP1R inv ag: -9%; ATXN2 expr inh: 1%

How did Cc1ccc(S(=O)(=O)N(CC(O)CN2C(=O)NC(C)(C)C2=O)c2cccc(C)c2)cc1 (stereo not drawn) do in these assays?
HepG2 tox: -4%; GLP1R ag: 20%; S2 tox: inactive; TGFb SMAD3 inh: -10%; GLP1R inv ag: -8%; ATXN2 expr inh: 3%

How did Cc1cc(Nc2cccc(C(F)(F)F)c2)nc2ccc(NC(=O)Cc3ccc(Cl)cc3)cc12 do in these assays?
HepG2 tox: 10µM*; GLP1R ag: -4%; S2 tox: inactive; TGFb SMAD3 inh: inconclusive; GLP1R inv ag: inconclusive; ATXN2 expr inh: 20µM*

How did C=CCN(CC=C)C(=S)NC(=O)c1ccc(C)c(Br)c1 do in these assays?
HepG2 tox: -6%; GLP1R ag: -3%; S2 tox: inconclusive; TGFb SMAD3 inh: -18%; GLP1R inv ag: 3.2µM*; ATXN2 expr inh: inconclusive

How did CN(C)c1ccc(/C=c2\[nH]c(=O)/c(=C\c3ccc(N(C)C)cc3)[nH]c2=O)cc1 do in these assays?
HepG2 tox: -8%; TGFb SMAD3 inh: 3%

Results for Cn1c(=O)n(Cc2ccccc2)c(=O)c2c1nc(NCC1CCCO1)n2Cc1ccccc1 (stereo not drawn) ?
HepG2 tox: -18%; GLP1R ag: 1%; S2 tox: inactive; TGFb SMAD3 inh: -8%; GLP1R inv ag: 4µM*; ATXN2 expr inh: -9%
